Among the data in ChEMBL document CHEMBL3988442, “University of Dundee, Small-Polar-MMV Screening Library” (2021) are PXC50 values, retold here.

A value given as a limit tells only on which side of the number the result lay.

The target in this test is T1, Methionyl-tRNA synthetase, putative (Leishmania donovani (strain BPK282A1)) (UniProt E9BF75).
T1 sequence (whole entry): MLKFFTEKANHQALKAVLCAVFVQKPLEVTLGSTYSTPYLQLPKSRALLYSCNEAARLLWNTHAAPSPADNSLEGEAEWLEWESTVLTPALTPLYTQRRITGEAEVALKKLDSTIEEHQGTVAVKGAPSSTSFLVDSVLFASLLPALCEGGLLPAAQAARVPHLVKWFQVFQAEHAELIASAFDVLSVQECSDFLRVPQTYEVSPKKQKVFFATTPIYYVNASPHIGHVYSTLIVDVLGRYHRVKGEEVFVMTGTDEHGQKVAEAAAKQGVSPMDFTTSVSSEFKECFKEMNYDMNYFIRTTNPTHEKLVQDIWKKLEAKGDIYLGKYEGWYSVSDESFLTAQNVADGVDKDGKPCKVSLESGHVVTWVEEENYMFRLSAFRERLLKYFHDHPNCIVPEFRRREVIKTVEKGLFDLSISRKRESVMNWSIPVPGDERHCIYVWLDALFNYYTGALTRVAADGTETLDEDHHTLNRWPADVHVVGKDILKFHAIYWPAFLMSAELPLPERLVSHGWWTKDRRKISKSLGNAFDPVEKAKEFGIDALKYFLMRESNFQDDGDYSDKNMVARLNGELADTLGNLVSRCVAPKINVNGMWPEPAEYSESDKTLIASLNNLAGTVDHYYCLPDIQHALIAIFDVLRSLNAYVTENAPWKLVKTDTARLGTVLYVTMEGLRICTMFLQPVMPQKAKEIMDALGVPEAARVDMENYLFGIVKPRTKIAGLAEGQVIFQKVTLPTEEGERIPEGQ
The experiment in a line: Leishmania donovani Methionine tRNA synthetase (LdMetRS):v7. Dose response assay. The arrangement: conc 80 nM, time 150 minutes. It counts as functional.

Turning to `COCCNc1nc(Nc2ccc(F)c(F)c2)nc2c1cnn2C`, the PXC50 runs as follows: (BOTTOM 0.0, HILLSLOPE 0.788642153, MAX_EFFECT 89.69957082, TOP 101.1762058) 5.15; (BOTTOM 0.0, HILLSLOPE 0.880096509, MAX_EFFECT 92.63657957, TOP 99.00872691) 5.23; (BOTTOM -0.84748474, HILLSLOPE 0.841528212, MAX_EFFECT 93.81044487, TOP 101.2621412) 5.29.

For `CN(CCO)c1nc(Nc2ccc(F)c(F)c2)nc2c1cnn2C`, the PXC50 came out at 5.71 (BOTTOM 0.0, HILLSLOPE 0.946216108, MAX_EFFECT 71.34724858, TOP 77.67704584); 5.35 (BOTTOM 6.419914674, HILLSLOPE 1.323004722, MAX_EFFECT 73.51598174, TOP 75.78870148); 5.63 (BOTTOM 11.43918674, HILLSLOPE 1.794336173, MAX_EFFECT 61.32075472, TOP 56.10925087).

As for `Cn1ncc2c(NCC3CC3)nc(Nc3ccc(F)c(F)c3)nc21`, the PXC50 is, setting by setting: (BOTTOM 0.0, HILLSLOPE 1.193695984, MAX_EFFECT 69.21119593, TOP 72.54722957) 5.02; (BOTTOM -3.303876123, HILLSLOPE 0.978123659, MAX_EFFECT 83.23699422, TOP 90.5971187) 5.12; (BOTTOM -7.642255371, HILLSLOPE 0.84165704, MAX_EFFECT 66.22807018, TOP 86.93864885) 4.93.

As for `N[C@@H]1c2ccccc2C2(CCN(c3cnc4ccccc4n3)CC2)[C@H]1O`, the PXC50 is, setting by setting: (BOTTOM 0.263751901, HILLSLOPE 1.516790173, MAX_EFFECT 51.81975737, TOP 100.0) 4.02; (BOTTOM -0.439515819, HILLSLOPE 1.13741317, MAX_EFFECT 66.44295302, TOP 100.0) 4.24; (BOTTOM -1.864115217, HILLSLOPE 1.086184415, MAX_EFFECT 68.05555556, TOP 100.0) 4.32.

With `Cn1ncc2c(NCCn3cnnn3)nc(Nc3ccc(F)c(F)c3)nc21`, the PXC50 runs as follows: (BOTTOM 0.694813003, HILLSLOPE 0.766193094, MAX_EFFECT 55.16528926, TOP 100.0) 4.46; (MAX_EFFECT 43.90715667) < 4; (MAX_EFFECT 44.05286344) < 4.

The compound `C[C@H](CO)Nc1nc(Nc2ccc(F)c(F)c2)nc2c1cnn2C` returned a PXC50 (BOTTOM 0.704945414, HILLSLOPE 0.848291247, MAX_EFFECT 90.56603774, TOP 99.28027428) of 5.18; a PXC50 (BOTTOM -2.01884568, HILLSLOPE 0.856610715, MAX_EFFECT 86.93586698, TOP 98.70470885) of 5.08; a PXC50 (BOTTOM -5.653457492, HILLSLOPE 0.743768618, MAX_EFFECT 93.13304721, TOP 109.1674954) of 5.06.

`Cn1ncc2c(NCCN)nc(Nc3ccc(F)c(F)c3)nc21`: the PXC50 runs as follows: (BOTTOM 0.911965316, HILLSLOPE 1.032464682, MAX_EFFECT 89.9543379, TOP 102.6852722) 4.79; (BOTTOM 7.300924011, HILLSLOPE 0.949344895, MAX_EFFECT 92.59962049, TOP 105.5838005) 4.84; (BOTTOM 8.334888852, HILLSLOPE 1.031126137, MAX_EFFECT 87.73584906, TOP 103.8891038) 4.68.

Take `COc1cnc(Nc2ccc(F)c(F)c2)nc1NCCO`: the PXC50 (BOTTOM 1.119092506, HILLSLOPE 0.867597172, MAX_EFFECT 78.41409692, TOP 85.56949583) turned out to be 5.21; the PXC50 (BOTTOM 1.563075745, HILLSLOPE 0.960019265, MAX_EFFECT 80.27079304, TOP 89.78065845) stood at 4.95; the PXC50 (BOTTOM 4.457946708, HILLSLOPE 0.924831459, MAX_EFFECT 80.78512397, TOP 87.63131575) came out at 5.14.

`Cn1ncc2c(NCC3CCCO3)nc(Nc3ccc(F)c(F)c3)nc21` (stereo unspecified): the PXC50 is, setting by setting: (BOTTOM 1.649824941, HILLSLOPE 0.742759749, MAX_EFFECT 82.45614035, TOP 99.7468185) 4.96; (BOTTOM 4.130822452, HILLSLOPE 0.904236715, MAX_EFFECT 86.03773585, TOP 94.6325805) 4.99; (BOTTOM 7.824180632, HILLSLOPE 1.170320257, MAX_EFFECT 82.95165394, TOP 90.00397209) 4.93.

`c1cc(-c2ccc3c(c2)CCC32CCN(c3nncs3)CC2)co1`: the PXC50 (BOTTOM 1.725579768, HILLSLOPE 1.730442881, MAX_EFFECT 81.97573657, TOP 100.0) was found to be 4.31; the PXC50 (BOTTOM 2.845642281, HILLSLOPE 1.539467031, MAX_EFFECT 93.05555556, TOP 100.0) is 4.55; the PXC50 (BOTTOM 5.084669568, HILLSLOPE 1.629318142, MAX_EFFECT 90.60402685, TOP 100.0) came out at 4.52.

Take `Cc1cc(NCCO)nc(Nc2ccc(F)c(F)c2)n1`: the PXC50 is 4.84 (BOTTOM 2.753913498, HILLSLOPE 0.759187316, MAX_EFFECT 87.41092637, TOP 100.0); 4.62 (BOTTOM 8.051339334, HILLSLOPE 0.840494555, MAX_EFFECT 84.97854077, TOP 109.6160526); 4.84 (BOTTOM -3.669323527, HILLSLOPE 0.810726137, MAX_EFFECT 81.68224299, TOP 99.92002792).

Turning to `Cn1ncc2c(NCC(C)(C)O)nc(Nc3ccc(F)c(F)c3)nc21`, the PXC50 reads like this: (BOTTOM 2.756167144, HILLSLOPE 0.998486082, MAX_EFFECT 82.64150943, TOP 95.06215472) 4.8; (BOTTOM -1.483509386, HILLSLOPE 0.96789371, MAX_EFFECT 77.86259542, TOP 87.31089032) 4.95; (BOTTOM -2.002010489, HILLSLOPE 0.709003451, MAX_EFFECT 80.70175439, TOP 108.677252) 4.69.

The compound `Cn1ncc2c(NCCCO)nc(Nc3ccc(F)c(F)c3)nc21` displayed a PXC50 (BOTTOM 3.669470718, HILLSLOPE 1.210805745, MAX_EFFECT 80.79625293, TOP 84.65096449) of 5.1; a PXC50 (BOTTOM -1.663315364, HILLSLOPE 0.981462858, MAX_EFFECT 92.22222222, TOP 100.0) of 4.94; a PXC50 (BOTTOM -4.044672009, HILLSLOPE 0.90681659, MAX_EFFECT 92.93598234, TOP 107.9137749) of 4.87.

Turning to `Cn1ncc2c(NC3CCOCC3)nc(Nc3ccc(F)c(F)c3)nc21`, the PXC50 was 4.65 (BOTTOM 5.374646893, HILLSLOPE 1.78968519, MAX_EFFECT 52.27272727, TOP 55.59803221); 5.4 (BOTTOM 9.100238565, HILLSLOPE 1.237667708, MAX_EFFECT 69.82591876, TOP 73.93326352); < 4 (MAX_EFFECT 40.52863436).

On to `COCCCNc1nc(Nc2ccc(F)c(F)c2)nc2c1cnn2C`, for which the PXC50 reads like this: (BOTTOM 8.707474288, HILLSLOPE 1.018785888, MAX_EFFECT 82.18527316, TOP 91.55126405) 4.89; (BOTTOM 8.755992534, HILLSLOPE 0.77848464, MAX_EFFECT 80.25751073, TOP 100.0) 4.77; (BOTTOM -0.585436575, HILLSLOPE 0.774777818, MAX_EFFECT 86.07350097, TOP 105.947702) 4.83.

With `Cn1ncc2c(N3CCCCC3)nc(Nc3ccc(F)c(F)c3)nc21`, the PXC50 reads like this: (BOTTOM 9.784183065, HILLSLOPE 1.295074552, MAX_EFFECT 52.03094778, TOP 54.78178501) 5.24; (MAX_EFFECT 30.83700441) < 4; (MAX_EFFECT 34.09090909) < 4.

As for `c1ccc(CNc2ncc(CN3CCCN4CCC[C@H]4C3)cn2)cc1`, the PXC50 reads like this: (BOTTOM -0.610075864, HILLSLOPE 1.031656218, MAX_EFFECT 61.9047619, TOP 100.0) 4.18; (BOTTOM -1.183822823, HILLSLOPE 1.053099151, MAX_EFFECT 65.67425569, TOP 100.0) 4.24; (MAX_EFFECT 60.86956522) < 4.
